Data taken from PubChem BioAssay (NCI).
The panel holds about 79,000 compounds, 15% with a hit somewhere; the sample as a whole holds those more often. Calls of active or inactive are those of the source. No stated cut-off is given here; in the data, active means growth inhibition above about 70%; inactive means the rest.

Columns and labels:
[1] = NCI Yeast Anticancer Drug Screen. Data for the rad50 strain (AID 155);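 further: 0% = growth of vehicle-only cultures of the same strain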; conditions: S. cerevisiae rad50 strain growth inhibition, active compounds read high
In short: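 A DNA repair-deficient yeast mutant serves as the test organism; compound-induced growth inhibition is calculated against vehicle-treated cells.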

[2] = NCI Yeast Anticancer Drug Screen. Data for the mec2-1 strain (AID 157); conditions: S. cerevisiae mec2-1 strain, active compounds read high
In short: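 Readout is yeast growth inhibition, normalised to vehicle-treated controls, in the mec2-1 strain exposed to compound.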

[3] = NCI Yeast Anticancer Drug Screen. Data for the sgs1 mgt1 strain (AID 161);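 further: 0% = growth of cultures given vehicle only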; conditions: S. cerevisiae sgs1 mgt1 strain, active compounds read high
In short: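 Yeast cells carrying a defined DNA-repair defect were exposed to test compounds. Growth inhibition was measured relative to vehicle-treated controls.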

[4] = NCI Yeast Anticancer Drug Screen. Data for the cln2 rad14 strain (AID 165);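 further: 0% = growth equal to vehicle treated cultures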; conditions: S. cerevisiae cln2 rad14 strain, active compounds read high
In short: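 Relative to vehicle controls, growth inhibition of compound-treated cln2 rad14 yeast was recorded.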

[5] = NCI Yeast Anticancer Drug Screen. Data for the bub3 strain (AID 167); conditions: S. cerevisiae bub3 mutant strain, active compounds read high
In short: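 Inhibition values come from growth of compound-treated mutant yeast normalised to vehicle-treated controls.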

[6] = NCI Yeast Anticancer Drug Screen. Data for the mlh1 rad18 strain (AID 175); conditions: S. cerevisiae mlh1 rad18 strain growth inhibition, active compounds read high
In short: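 Test agents were incubated with a yeast strain of defined genotype (DNA damage repair defect). Inhibition of growth was derived by comparison with vehicle-exposed cultures.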

[7] = at 5.0 µM (retest, dose inferred, filed as 0.5)
[8] = at 50.0 µM (retest, dose inferred, filed as 5.0)

Measured: growth inhibition

CCCCCCCCCCCCCCNC(=O)CCC(NC(=O)c1ccc(N(C)Cc2cnc3nc(N)nc(N)c3n2)cc1)C(=O)NCCCCCCCCCCCCCC (stereo not given)
active: [1]; [8] 94% | [2]; [8] 96% | [2]; at 50.0 µM 84.7% | [3]; [8] 93% | [3]; at 50.0 µM 86.3% | [4]; [8] 77% | [5]; [8] 93% | [6]; [8] 91%
inactive: [1]; [7] 28% | [1]; at 50.0 µM 64.9% | [2]; [7] 22% | [3]; [7] 19% | [4]; [7] 3% | [4]; at 50.0 µM 45.1% | [5]; [7] 24% | [5]; at 50.0 µM 68.7% | [6]; [7] 24% | [6]; at 50.0 µM 20.8%

C#CC(CC)(CC)N=Cc1cc(Cl)cc(Cl)c1O
active: [1]; [8] 94% | [1]; at 50.0 µM 89.2% | [2]; [8] 97% | [2]; at 50.0 µM 91.8% | [3]; [8] 99% | [3]; at 50.0 µM 92% | [4]; [8] 72% | [4]; at 50.0 µM 88.7% | [5]; at 50.0 µM 90.7% | [6]; [8] 98% | [6]; at 50.0 µM 90.5%
inactive: [1]; [7] 65% | [2]; [7] 42% | [3]; [7] 58% | [4]; [7] 41% | [5]; [7] 51% | [5]; [8] 66% | [6]; [7] 69%

O=C(Nc1ccc(Cl)cc1)Nc1nnc(/C=C/c2ccc(Cl)c(Cl)c2)o1
inactive: [1]; [7] -1% | [1]; [8] -4% | [1]; at 50.0 µM -6.15% | [2]; [7] 1% | [2]; [8] -91% | [2]; at 50.0 µM 19.4% | [3]; [7] -1% | [3]; [8] 0% | [3]; at 50.0 µM 3.6% | [4]; [7] 1% | [4]; [8] -4% | [4]; at 50.0 µM -14.2% | [5]; [7] -44% | [5]; [8] 7% | [5]; at 50.0 µM -4.75% | [6]; [7] 1% | [6]; [8] -16% | [6]; at 50.0 µM -12.1%

COc1cccc2nc3c(C(=O)NCCN(C)C)cccc3cc12
active: [1]; [8] 94% | [1]; at 50.0 µM 81.7%
inactive: [1]; [7] 60% | [2]; [7] 15% | [2]; [8] 43% | [2]; at 50.0 µM 15.9% | [3]; [7] 24% | [3]; [8] 56% | [3]; at 50.0 µM 10.4% | [4]; [7] 15% | [4]; [8] 49% | [4]; at 50.0 µM -7.1% | [5]; [7] 22% | [5]; [8] 47% | [5]; at 50.0 µM -50.6% | [6]; [7] 24% | [6]; [8] 65% | [6]; at 50.0 µM 0.05%

COc1ccc(OC(=O)c2ccccc2)c2c1C(=O)C=CC2=O
active: [1]; at 50.0 µM 92.7% | [2]; at 50.0 µM 84.2% | [3]; at 50.0 µM 90.2% | [5]; at 50.0 µM 76.8%
inactive: [1]; [7] 5% | [1]; [8] 38% | [2]; [7] 10% | [2]; [8] 38% | [3]; [7] -38% | [3]; [8] 21% | [4]; [7] 0% | [4]; [8] 18% | [4]; at 50.0 µM 51.5% | [5]; [7] -1% | [5]; [8] 24% | [6]; [7] 9% | [6]; [8] 24% | [6]; at 50.0 µM 67.8%

CCc1cccc(CC)c1NC1=C(Cl)C(=O)c2ccccc2C1=O
inactive: [1]; at 50.0 µM -21.1% | [2]; at 50.0 µM 5% | [3]; at 50.0 µM 14.5% | [4]; at 50.0 µM -26.9% | [5]; at 50.0 µM 5.15% | [6]; at 50.0 µM 19.1%
active: [1]; [7] 99% | [1]; [8] 99% | [2]; [7] 100% | [2]; [8] 99% | [3]; [7] 99% | [3]; [8] 99% | [4]; [7] 95% | [4]; [8] 98% | [5]; [7] 99% | [5]; [8] 98% | [6]; [7] 99% | [6]; [8] 98%

CCCCCCCCCCCc1nnc(N)o1
inactive: [1]; [7] 28% | [2]; [7] 11% | [3]; [7] 1% | [4]; [7] 35% | [5]; [7] -10% | [6]; [7] 7%
active: [1]; [8] 91% | [1]; at 50.0 µM 96.7% | [2]; [8] 92% | [2]; at 50.0 µM 96.2% | [3]; [8] 89% | [3]; at 50.0 µM 95.2% | [4]; [8] 92% | [4]; at 50.0 µM 93.3% | [5]; [8] 99% | [5]; at 50.0 µM 95.1% | [6]; [8] 94% | [6]; at 50.0 µM 96.8%

N#[N+]c1c([O-])ccc2nc3ccccc3nc12
inactive: [1]; [7] -101% | [1]; [8] 12% | [1]; at 50.0 µM 68.4% | [2]; [7] -43% | [2]; [8] -45% | [2]; at 50.0 µM 40.7% | [3]; [7] -56% | [3]; [8] -30% | [3]; at 50.0 µM 10.2% | [4]; [7] -52% | [4]; [8] -65% | [4]; at 50.0 µM -1.5% | [5]; [7] -59% | [5]; [8] -69% | [5]; at 50.0 µM -14.9% | [6]; [7] -114% | [6]; [8] -56% | [6]; at 50.0 µM 66.9%

Clc1nc2cc3nc(Cl)c(Cl)nc3cc2nc1Cl
inactive: [1]; [7] 18% | [1]; at 50.0 µM 21.2% | [2]; [7] 24% | [2]; at 50.0 µM 16.3% | [3]; [7] 14% | [3]; [8] 24% | [3]; at 50.0 µM 36.4% | [4]; [7] 26% | [4]; [8] 23% | [4]; at 50.0 µM 30.1% | [5]; [7] 17% | [5]; [8] 30% | [5]; at 50.0 µM 15.6% | [6]; [7] 29% | [6]; at 50.0 µM -1.2%
active: [1]; [8] 71% | [2]; [8] 93% | [6]; [8] 91%

Cc1cc2nc3c(C)c4ccccc4c(C)n3c2cc1C
active: [1]; [7] 82% | [1]; [8] 93% | [1]; at 50.0 µM 80.8% | [2]; [8] 96% | [2]; at 50.0 µM 87.8% | [3]; [7] 72% | [3]; at 50.0 µM 85.3% | [4]; [7] 73% | [4]; [8] 94% | [4]; at 50.0 µM 83.4% | [5]; [7] 75% | [5]; [8] 94% | [5]; at 50.0 µM 86.4% | [6]; [7] 81% | [6]; [8] 95% | [6]; at 50.0 µM 79.3%
inactive: [2]; [7] 69% | [3]; [8] 50%
